Structures are written as SMILES. The whole screen tested about 220,000 compounds, of which about 910 (0.41%) were called active.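 Rule for the calls: active = primary inhibition above the hit cutoff, then over 50% inhibition at one or more dose response concentrations (cut at about 23% in these data, passing the limit was not always enough); inconclusive = conflicting primary data, or primary hits not chosen for dose response; inactive = low primary inhibition, or under 50% at every dose.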 What follows is part of a selection rich in actives, with near analogues and random picks from the rest. Potency and affinity values are given separately.

Usually inhibition stands for the relative decrease from the control value, in per cent.

Sequence of Aminopeptidase N (Plasmodium falciparum (isolate 3D7)) (O96935 whole entry, looked up): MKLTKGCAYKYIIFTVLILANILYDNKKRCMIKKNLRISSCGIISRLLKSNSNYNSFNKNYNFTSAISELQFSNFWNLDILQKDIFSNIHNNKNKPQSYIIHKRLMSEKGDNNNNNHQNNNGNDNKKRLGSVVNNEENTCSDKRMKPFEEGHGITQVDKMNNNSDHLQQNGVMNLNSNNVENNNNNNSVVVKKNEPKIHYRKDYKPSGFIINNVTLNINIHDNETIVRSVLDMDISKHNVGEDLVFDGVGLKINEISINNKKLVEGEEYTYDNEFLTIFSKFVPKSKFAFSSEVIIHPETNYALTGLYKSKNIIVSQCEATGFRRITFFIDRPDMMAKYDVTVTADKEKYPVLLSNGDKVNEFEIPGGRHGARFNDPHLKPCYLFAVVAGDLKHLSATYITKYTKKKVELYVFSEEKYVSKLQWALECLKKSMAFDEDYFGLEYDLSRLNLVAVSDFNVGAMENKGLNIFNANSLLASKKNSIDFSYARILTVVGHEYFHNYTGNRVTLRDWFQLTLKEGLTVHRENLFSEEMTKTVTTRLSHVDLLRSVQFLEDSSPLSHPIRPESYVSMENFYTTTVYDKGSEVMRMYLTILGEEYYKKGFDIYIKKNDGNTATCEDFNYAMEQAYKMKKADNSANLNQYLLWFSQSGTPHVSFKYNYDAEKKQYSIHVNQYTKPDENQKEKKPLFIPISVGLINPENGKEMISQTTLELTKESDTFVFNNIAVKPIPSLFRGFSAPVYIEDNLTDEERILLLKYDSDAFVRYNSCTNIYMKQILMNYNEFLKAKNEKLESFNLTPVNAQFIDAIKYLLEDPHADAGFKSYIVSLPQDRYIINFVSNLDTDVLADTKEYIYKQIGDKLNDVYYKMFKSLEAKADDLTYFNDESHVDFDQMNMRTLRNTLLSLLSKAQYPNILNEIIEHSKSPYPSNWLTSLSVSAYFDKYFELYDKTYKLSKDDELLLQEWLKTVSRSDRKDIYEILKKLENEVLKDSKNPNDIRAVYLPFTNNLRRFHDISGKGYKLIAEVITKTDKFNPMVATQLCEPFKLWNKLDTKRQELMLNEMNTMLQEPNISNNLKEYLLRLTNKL

The assay addresses Aminopeptidase N (Plasmodium falciparum (isolate 3D7)) (UniProt O96935). Put plainly: malaria alanyl aminopeptidase activity blockers – biochemical, fluorogenic H-Leu-NHMec substrate, 1536-well (AID 1445).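 Note: plate controls were DMSO full reaction for no effect and no enzyme background for full effect.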 The following applies: recombinant M1AAP, H-Leu-NHMec fluorogenic kinetic assay; at 30 µM, stronger effect = higher value unless noted.
Take `O=C(NN1C(=O)/C(=C/c2cccs2)SC1=S)c1ccccc1`: the inhibition is 7.49% (inactive). Consider `CCC(=O)N1CCN(C(=O)CC)C1c1ccccc1`, for which the inhibition was 1.3% (inactive).

With `Cc1ccc(C(C(=O)NCc2ccco2)N(Cc2ccco2)C(=O)CNC(=O)c2ccco2)cc1` (centres undefined), the inhibition is 19.3% (inactive). As to `Nc1cccc(-c2nc3ccc(N)cc3s2)c1`, the inhibition is 8.49% (inactive). As for `CCCCN(CC)C(=O)c1cc2cc3ccc(OC)cc3nc2o1`, the inhibition is 13.7% (inactive). On to `NS(=O)(=O)c1ccc(CCNC(=O)c2ccc(S(=O)(=O)N3CCCCC3)cc2)cc1`, for which the inhibition is 15.2% (inactive). The result for `Cc1ccc2c(c1)-c1c(cnn1CC(=O)O)CO2` reads 0.53% (inactive). The result for `Cc1noc(NS(=O)(=O)c2ccc(NC(=O)CSc3n[nH]c(-c4ccccc4)n3)cc2)c1C` reads 19.9% (inactive); that for `CC1=C(C(N)=O)C(c2cccs2)NC(=O)N1` (centres undefined), 0.41% (inactive); that for `CC(C)C(=O)N1CCC(CN=Cc2c(O)n(C3CCCCC3)c(=O)n(C3CCCCC3)c2=O)CC1`, 27% (active). `NS(=O)(=O)c1cccc(NC(=O)CCSc2ccc(Cl)cc2)c1`: the inhibition is 6.9% (inactive). The result for `Cc1cc(NC(=O)CSc2nc3ccsc3c(=O)n2CCCCC(=O)O)no1` reads 7.32% (inactive).

`Cc1ccc(CN2CCN(C3CSCCSC3)CC2CCO)cc1` (centres undefined): the inhibition is -1.96% (inactive). The result for `O=C(Nc1cccc(O)c1)c1ccccc1[N+](=O)[O-]` reads -3.03% (inactive); that for `CS(=O)(=O)N(Cc1ccc(C(=O)NC2CCCCC2O)cc1)c1ccccc1` (centres undefined), 4.69% (inactive). The result for `Cc1cccc(NC(=O)C(NS(=O)(=O)c2ccc3c(c2)CCC(=O)N3)c2ccccc2)n1` (centres undefined) reads 2.64% (inactive); that for `O=C(NN1C(=O)c2ccccc2NC1c1ccccn1)c1ccc([N+](=O)[O-])cc1` (centres undefined), 2.53% (inactive).

Take `O=C(Nc1ccccc1)N1CCn2c1nc1ccccc12`: the inhibition was 3.81% (inactive).

Consider `O=C1NC(=S)N/C1=C\c1ccccc1OCc1ccc(C(=O)O)cc1`, for which the inhibition is 14.7% (inactive). For `O=C1/C(=C/Nc2cccc([N+](=O)[O-])c2)CCc2ccccc21`, the inhibition is 9.22% (inactive). Take `CCN1CCN(Cc2oc(CO)cc(=O)c2O)CC1`: the inhibition is 0.53% (inactive). Regarding `Cc1ccc(C)c(NC2=NS(=O)(=O)c3ccccc32)c1`, the inhibition is 3.34% (inactive). As for `O=C(NCc1ccccn1)C1C2C=CC(C2)C1C(=O)Nc1ccc(F)cc1` (centres undefined), the inhibition is 18.1% (inactive). With `OCCNc1nc(OCC(F)(F)F)nc(N2CCN(C34CC5CC(CC(C5)C3)C4)CC2)n1`, the inhibition was 9.11% (inactive). The result for `COc1ccc(-n2c(C)cc(/C=C(\C#N)C(=O)NCc3ccco3)c2C)cc1` reads 9.23% (inactive); that for `COc1ccccc1C(=O)N1CCN(Cc2cn[nH]c2-c2ccc(F)cc2F)CC1`, 3.76% (inactive). As to `O=C(O)CCN1C(=O)/C(=C\c2ccc(-c3nc4ccccc4s3)o2)SC1=S`, the inhibition is 20.7% (inactive). Take `COc1ccc(O)c(C2NC(CC(C)C)(C(=O)O)C3C(=O)N(Cc4ccccc4)C(=O)C23)c1` (centres undefined): the inhibition was 13.5% (inactive). For `COC(=O)c1c[nH]n2c(=O)c(Cl)c(C)nc12`, the inhibition is 0.19% (inactive). For `COc1cccc(-n2c(SCC(=O)NC3CCCCC3)nc3n[nH]c(C)c3c2=N)c1`, the inhibition is 57.3% (active). With `Cc1cccc(C)c1NC(=O)CSc1nnc(-c2ccco2)c(-c2ccco2)n1`, the inhibition was 17.6% (inactive).

`CCOCCCNc1nc2c(C)cccn2c(=O)c1/C=C1\SC(=S)N(C(C)CC)C1=O` (centres undefined): the inhibition was 3.39% (inactive). Regarding `CCc1ccc(N2CC(C(=O)Nc3cc(C)ccc3F)CC2=O)cc1` (centres undefined), the inhibition was 1.79% (inactive). In the case of `Nc1nc(CSc2ncccn2)nc(Nc2ccccc2)n1`, the inhibition is -3.84% (inactive). For the compound `Cn1c(Cc2ccccc2)nnc1SCC(=O)NC1CCCCC1`, the inhibition is -1.27% (inactive). Take `O=[N+]([O-])c1cccc(NC2=NCCC2)c1`: the inhibition was 3.59% (inactive). On to `COc1cccc(OC)c1OCCNCCO`, for which the inhibition is 9.5% (inactive).

Regarding `Cc1cccc(C)c1-n1cccc1/C=C1\SC(=S)N(c2cccc(C(=O)O)c2)C1=O`, the inhibition is 6.85% (inactive).

On to `O=C(O)c1ccccc1-c1ccc(/C=C/c2cc(C(F)(F)F)[nH]c(=O)n2)o1`, for which the inhibition was 15.6% (inactive). The result for `COc1ccc(-n2c(SCC(=O)NCCC(C)C)nc3ccsc3c2=O)cc1` reads -0.48% (inactive); that for `CC1CCC(NC(=O)C2CCN(S(=O)(=O)c3ccc4nc5c(c(C(=O)O)c4c3)CC(C)CC5)CC2)CC1` (centres undefined), 7.59% (inactive); that for `N/C(=N\OC(=O)Cc1ccccc1[N+](=O)[O-])c1ccccn1`, -2.27% (inactive). In the case of `CC(C)CCNC(=O)c1nnc(Cc2ccc(Cl)cc2)o1`, the inhibition was 2.74% (inactive). In the case of `Cc1cccc(-n2cc(CN(C)Cc3nccn3C)c(-c3cccc(F)c3)n2)c1`, the inhibition was 4.73% (inactive). The result for `CCC(C)(C)NC(=O)C(c1ccc(C)o1)N(C(=O)c1csnn1)c1cccc(F)c1` (centres undefined) reads 1.56% (inactive); that for `O=[N+]([O-])c1cc(Cl)ccc1-c1nc(-c2ccncc2)no1`, 3.23% (inactive). In the case of `CCOc1ccccc1NC(=O)CCNC(=O)c1ccc(Cl)cc1`, the inhibition was -0.92% (inactive).

With `Cc1ccc(SCCC(=O)Nc2ccccc2C(=O)N2CCOCC2)cc1`, the inhibition was -3.27% (inactive). As to `COCCN(C(=O)CN1CCN(S(=O)(=O)c2ccc(F)cc2)CC1)c1c(N)n(Cc2ccccc2)c(=O)[nH]c1=O`, the inhibition is 7.35% (inactive). The result for `Cc1ccc(-n2c(=O)cc(N3CCc4ccccc4C3)[nH]c2=O)cc1` reads 3.06% (inactive). For `O=S(=O)(Nc1ccncc1Cl)c1cc(Cl)ccc1Cl`, the inhibition was 4.72% (inactive). With `Cc1ccc(C(=O)Nc2ccccc2-c2ccccc2)o1`, the inhibition was 5.46% (inactive). The result for `O=C(CC1(c2ccc(Cl)cc2)C2CC3CC(C2)CC1C3)NCCO` (centres undefined) reads 3.19% (inactive); that for `Cn1c(CNc2nc3ccccc3n2C)nc2ccccc21`, -11.6% (inactive). For `O=c1cc(-c2ccccc2Cl)oc2c(NS(=O)(=O)c3ccccc3OC(F)(F)F)ccc(O)c12`, the inhibition was 3.26% (inactive). For `COc1cc(/C=C/C(=O)NCCn2c(C)cc3ccccc32)cc(OC)c1OC`, the inhibition was 8.36% (inactive). Turning to `Cc1oc(-c2cccs2)nc1CN1CC[C@@](O)(c2ccccc2)[C@H]2CCCC[C@@H]21`, the inhibition is 4.34% (inactive).

`CCCN1C(=O)/C(=C/c2ccco2)SC1=Nc1ccc(OC)cc1`: the inhibition was 8.83% (inactive). Regarding `COc1cc(/C=N/Nc2nc(Nc3ccc(C)cc3)nc(-n3nc(C)cc3C)n2)cc(OC)c1OC`, the inhibition was 0.21% (inactive).

For `Cc1cccc(-n2cc(CNCCc3nc(C)cc(C)n3)c(-c3cccc(F)c3)n2)c1`, the inhibition was 0.33% (inactive). As to `COc1ccc(-n2c(=O)c3c4c(sc3n(CC(N)=O)c2=O)CCCCC4)cc1`, the inhibition was 4.45% (inactive). With `CC(C)CSc1nc2ccccc2n1CC(N)=O`, the inhibition is -7.7% (inactive). Regarding `COC(=O)COC(=O)c1ccc(-n2nnnc2SC)cc1`, the inhibition is -3% (inactive).

For `Cc1ccccc1NC(=O)c1ccccc1O`, the inhibition was 12.9% (inactive). With `N#Cc1cc2c(nc1SCc1ccccc1)CCC2`, the inhibition is -3.56% (inactive). `Cc1ccc(C(=O)N2CCN(S(=O)(=O)c3ccccc3)CC2)cc1`: the inhibition is 1.63% (inactive). The result for `Cc1cc(/C=C2/C(=N)N3C(=NC2=O)SN=C3S(C)(=O)=O)c(C)n1-c1ccc(F)cc1` reads 14.2% (inactive); that for `O=C(CSc1nc2ccccc2n1CC(=O)N1CCOCC1)N1CCCC1`, 1.43% (inactive). The result for `COCCCn1c(=N)c(C(=O)NCc2ccc3c(c2)OCO3)cc2c(=O)n3ccccc3nc21` reads 4.69% (inactive); that for `O=C1C(C2=NC(C(=O)O)C3C(=O)N(c4ccc(Cl)cc4)C(=O)C23)=C(O)c2ccccc21` (centres undefined), 25.7% (active). In the case of `CC/C(C)=C1\SC(N2CCN(c3cccc(C(F)(F)F)c3)CC2)=NC1=O`, the inhibition was -4.38% (inactive). Take `CCCS(=O)(=O)NCc1ccc2c(c1)cc(C)n2C`: the inhibition is 7.58% (inactive). For the compound `Cc1cc(C)n2nc(C(=O)NCc3ccco3)cc2n1`, the inhibition is 8.12% (inactive). As for `CCCN(CCC)C1CC(=O)N(Cc2ccccc2)C1=O` (centres undefined), the inhibition was 4.78% (inactive). In the case of `N#Cc1cn(CC(=O)N2CCCc3ccccc32)c2ccccc12`, the inhibition is 9.27% (inactive). For the compound `CN(C)c1ccc(NC(=O)CSc2nc(N)c(C(=O)Nc3ccc(N(C)C)cc3)s2)cc1`, the inhibition is -0.46% (inactive). On to `CC1(C)CC(=O)C(C=NCCc2ccc(S(N)(=O)=O)cc2)=C(O)C1`, for which the inhibition is 12% (inactive). As to `Cc1ccc(CNC(=O)CSc2nc3ccsc3c(=O)n2Cc2ccc(C(=O)O)cc2)cc1`, the inhibition was 33.8% (inactive). Take `Cc1ccc(NC(=O)N2CCC(C(=O)NCc3ccc(F)cc3)CC2)cc1`: the inhibition was 10.1% (inactive). Turning to `CC(CCC(=O)O)C1CC[C@@]2(C)C3C(=O)CC4C(C)(C)C(O)CC[C@]4(C)C3C(=O)C[C@]12C` (some centres undefined), the inhibition was 3% (inactive).

On to `O=C(Nc1cccc2cccnc12)c1ccc2c(c1)OCCO2`, for which the inhibition was 3.45% (inactive). The result for `COc1cccc(-c2nnc(SCc3cccnc3)o2)c1` reads 1.1% (inactive). As for `O=C(O)c1ccc(COc2ccccc2/C=C2\NC(=O)N(Cc3ccccc3)C2=O)cc1`, the inhibition is -0.49% (inactive). With `CCCn1nc(C(=O)NCc2ccc3c(c2)OCO3)c2ccccc2c1=O`, the inhibition is 9.46% (inactive).

For `CCOC(=O)C1=C(c2ccccc2)Nc2ncnn2C1c1ccc(OC)c(OC)c1OC` (centres undefined), the inhibition was -1.38% (inactive). For the compound `COCCN(C(=O)CSc1nnc(Nc2ccccc2F)s1)c1c(N)n(Cc2ccccc2)c(=O)[nH]c1=O`, the inhibition was 3.95% (inactive). As to `COc1ccccc1/C=N/NC(=O)c1cccc(NC(=O)c2ccccc2Cl)c1`, the inhibition is 6.04% (inactive). As to `O=S(=O)(Cc1ccccc1)Nc1ccc(Br)cn1`, the inhibition was 1.35% (inactive).

For `Cc1cc[n+](-c2nc3ccccc3nc2C(=C=[N-])C#N)cc1`, the inhibition is 4.51% (inactive). For `CCN=C1SC(CC(=O)NCCc2ccc(OC)c(OC)c2)C(=O)N1CC` (centres undefined), the inhibition is -3.87% (inactive). In the case of `O=C(NC(NC(=S)Nc1ccc(Cl)c(Cl)c1)C(Cl)(Cl)Cl)c1ccco1` (centres undefined), the inhibition was 9.33% (inactive).

In the case of `CCO/N=C(/C)c1c(O)cc(C(C)(C)C)n(-c2ccccc2)c1=O`, the inhibition is 1.22% (inactive). For `CCSc1nnc(-c2cc3c(s2)-c2ccccc2CC3)o1`, the inhibition is 19.1% (inactive). On to `O=C(C1CCCCC1)N1CCCn2c1nc1ccccc12`, for which the inhibition was 26.8% (active).

Source of the values: PubChem BioAssay AID1445 (SRMLSC, 2008).
